Our source for the growth values is PubChem BioAssay (NCI).

“And” between values parts separate entries of the source, which are not always exact repeats. Equal entries are not always repeated. The panel holds about 83,000 compounds, 20% with a hit somewhere; the sample as a whole holds those more often.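 A percent growth of 40 corresponds to 60% growth inhibition; 0 means no net growth; -100 means all cells died. Active threshold: below 10.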 The source made the active and inactive calls.

One experiment has as its system NCI-H322M lung. The experiment can be described thus: NCI-60 one-dose screen, 48 h (100 = growth as untreated, 0 = no growth, -100 = all killed). Particulars: 4.75 µM. The procedure: Growth inhibition of the NCI-H322M human Non-Small Cell Lung tumor cell line is measured as a screen for anti-cancer activity. Cells are grown in 96 well plates and exposed to the test compound for 48 hours. Compounds are tested at a single concentration, which is 10^-5 M for most compounds. The reported endpoint is percent growth (GI% or GIPRCNT), where numbers from 0 - 100% represent growth inhibition, and numbers from -100% - 0 represent cell death. For example, a value of 40 represents 60% growth inhibition. A value of 0 means no net growth occurred over the course of the experiment. A value of -40 indicates 40% of cells at the beginning of the experiment died by the end of the experiment. A value of -100 means all cells are dead at the end of the experiment.
NCI-60 Human Tumor Cell Lines Screen was performed using the standard one-dose NCI protocol, which is described in more detail at https://dtp.cancer.gov/discovery_development/nci-60/default.htm.
Compounds with GIPRCNT values below 10 were considered active. Activity score was based on GIPRCNT using the following formula: […]
Score is 0 for GIPRCNT values of 100 or above, 50 for GIPRCNT values of 0, and 100 for GIPRCNT values of -100.
Consider `CC(=O)OCC1OC([S-])C(OC(C)=O)C(OC(C)=O)C1OC(C)=O.[Au+].c1ccc(CN2[CH-]N(Cc3ccccc3)C(c3ccccc3)=C2c2ccccc2)cc1`, for which the growth is 20.8% (inactive).

Staying with this experiment, now noted: 10 µM.
As to `CC(=O)OCC1OC([S-])C(OC(C)=O)C(OC(C)=O)C1OC(C)=O.[Au+].c1ccc(CN2[CH-]N(Cc3ccccc3)C(c3ccccc3)=C2c2ccccc2)cc1`, the growth is 57.5% (inactive).

Staying with this experiment, now noted: 10 µM unless noted.
In the case of `CC[C@H](C)[C@H](NC(=O)[C@H]1CCCCN1C)C(=O)N(C)[C@H](C[C@@H](OC(C)=O)c1nc(C(=O)NC23C4C5C2C2C3C4C52C(=O)OC)cs1)C(C)C` (stereo not given in full), the growth is 48.3% (inactive).

Consider `N#CCc1ccc(CC#N)cc1`, for which the growth was 107% (inactive).

For `CCCCn1c(=O)c(C(=O)NCc2ccccc2Cl)c(O)c2ccccc21`, the growth is 75.2% (inactive).

For the compound `O=C1CCCCC1CN1CCCCC1` (stereo not given), the growth was 94.6% (inactive).

As to `C[C@]12CC[C@H]3[C@@H](C[C@@H]4SC(Nc5ccccc5)=N[C@@]45C/C(=N/O)CC[C@]35C)[C@@H]1CCC2=O`, the growth is 94.5% (inactive).

On to `N#CC(C#N)=Cc1cccc(F)c1`, for which the growth is 104% (inactive).

As to `C#Cc1cccc(Nc2nc(Cl)nc3cc(NC(=O)CF)ccc23)c1`, the growth is 80% (inactive).

Turning to `CCC1CCC(=O)O1` (stereo not given), the growth is 102% (inactive) and 104% (inactive).

For `CO[C@H]1[C@H](O[C@@H]2C[C@@H]3C/C=C/C(=O)O[C@@H](CO)C[C@H](O)[C@@H]4C[C@H](C)[C@H](C/C=C\C=C\[C@H](C)C[C@H](C2)O3)O4)O[C@@H](C)[C@H](O)[C@H]1O`, the growth is 89.5% (inactive).

Consider `CCCCS(=O)(=O)Cl`, for which the growth was 111% (inactive).

For the compound `O=S(OO)c1cc(Cl)c(O)c(Cl)c1` (stereo not given), the growth is 97.7% (inactive).

Turning to `CCOC(=O)C1C(C=C(C)C)C1(C)C` (stereo not given), the growth was 140% (inactive).

As for `CCCCCCCCCCCCCCCC[N+](C)(C)Cc1ccccc1`, the growth was 63.3% (inactive) and 33.8% (inactive).

For `CC[C@H](C)[C@H](NC(=O)CN(C)C)C(=O)N(C)[C@H](C[C@@H](OC(C)=O)c1nc(C(=O)NC23C4C5C2C2C3C4C52C(=O)OC)cs1)C(C)C` (stereo not given in full), the growth is 42.2% (inactive).

As for `COC[C@H]1OC(=O)c2coc3c2[C@@]1(C)C1=C(C3=O)[C@@H]2CCC(=O)[C@@]2(C)C[C@H]1OC(C)=O`, the growth is 35.3% (inactive).

With `C[C@]12CCC3[C@@H](C[C@@H]4SC(Nc5ccccc5)=N[C@@]45CC(=O)CC[C@]35C)[C@@H]1CCC2=O` (stereo not given in full), the growth was 58.2% (inactive).

For `Cc1c(C)c(N)c(C)c(C)c1N`, the growth is 87.6% (inactive).

As for `O=c1c2ccccc2nc(-c2ccccc2Cl)n1-c1nnc(C(F)(F)F)s1`, the growth is 17.6% (inactive).

As to `CCCCCCCCCCCCCCCC[N+](C)(C)C`, the growth is -70% (active) and 60.7% (inactive).

As to `C[C@]12CCc3sc(Nc4ccc(F)cc4F)nc3C1=CC[C@@H]1[C@@H]2CC[C@]2(C)C(=O)CC[C@@H]12`, the growth is 84.5% (inactive).

Take `COc1ccn(C)c(=O)c1C#N`: the growth is 92.3% (inactive).

Turning to `CC[C@H](C)[C@H](NC(=O)[C@H]1CCCCN1C)C(=O)N(C)[C@H](C[C@@H](OC(C)=O)c1cccc(C(=O)N[C@@H](Cc2ccccc2)C[C@H](C)C(=O)OC)n1)C(C)C`, the growth is 40.3% (inactive).

Regarding `CC1=CC(=Nc2ccc(N(CCCl)CCCl)cc2)C=C(C)C1=O`, the growth is 79.2% (inactive).

Regarding `Oc1cc(Cl)ccc1Oc1ccc(Cl)cc1Cl`, the growth was 97.6% (inactive).

Take `O=C1C=C(N2CC2)c2ccccc2C1=O`: the growth is 91.1% (inactive).

On to `N#CCC(=O)c1ccccc1`, for which the growth was 96.6% (inactive).

As to `N#CCCc1ccccc1`, the growth was 105% (inactive).

As to `COC12CC3C4=CCOC5CC(=O)N6c7ccccc7C1(CCN2C4)C6C53` (stereo not given), the growth was 109% (inactive).

For the compound `O=C1c2ccccc2C(=O)N1N1CC1c1ccccc1` (stereo not given), the growth was 92.5% (inactive).

`O=P1(N(CCCl)CCCl)NCCCO1` (stereo not given): the growth was 104% (inactive).

As for `Cc1ccc(S(=O)(=O)n2cc([C@@]3(O)C[C@H](CSC#N)OC3=O)c3ccccc32)cc1`, the growth is 106% (inactive).

As for `CNC(=O)O/N=C(\SC)C(=O)N(C)C`, the growth was 111% (inactive).

For the compound `Cc1c2ccncc2c(C)c2c1[nH]c1ccccc12`, the growth was -83.3% (active).

For `COc1cc(C=C2C(=O)NC(=O)NC2=O)ccc1O`, the growth was 117% (inactive).

As to `COc1cc(C2C3=C(CCCC3=O)N(CCO)c3cc4c(cc32)CCC4)cc(OC)c1OC` (stereo not given), the growth was 75.1% (inactive).

For `C[C@@H]1C/C=C\C(=O)O[C@H](/C=C/C#C/C=C/C(C)(C)[C@@H](O)c2cccc(O)c2Br)[C@@H](C)/C=C/[C@H](C)C[C@H](OC(N)=O)C1`, the growth was 54.1% (inactive).

Regarding `CCC(Br)(CC)C(=O)NC(N)=O`, the growth was 106% (inactive).

For `CCCCCCCCCCCCCCCC[n+]1ccccc1`, the growth is 11.4% (inactive) and 40.2% (inactive).
